Screening results as filed in PubChem.
Hits are enriched below; roughly 12% of the tested compounds scored in any of these assays.
HCV inhibitor – qHTS Assay for Inhibitors of Hepatitis C Virus (HCV); Potency, µM (top dose mostly 41.8 µM), for the others: top-dose activity change, negative = inhibition, actives largely listed as inhibitors; Huh7.5.1 HCVcc-Cre infection, luciferase reporter, 44 h; actives 3.4% (n = 340,000); further: on the % scale 0 is the no-effect control and ±100 the full control effect
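Whole-lifecycle infectious HCVcc-Cre system; cells 1,000/well, compound then virus (~0.5 moi) added 4 h after plating, 44 h culture. Luciferase read 15 sec following 15 min substrate incubation, room temp.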
NS1 function inh – qHTS Assay for Inhibitors of Influenza NS1 Protein Function; actives 0.4% (n = 270,000); Potency, µM (titrated, usually from 46.1 µM), for inactives: at the highest dose activity, positive = more growth; calls by dose curve; further: actives are rising curves; nearly all actives have a fitted effect of over 50% in size
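Compounds were scored for reversing the slow growth caused by influenza A NS1 in S. cerevisiae, measured by optical density at 600 nm. Assay medium contained 2% galactose at pH 6.0; NS1-free yeast of the same strain were the positive control.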
SARS PLP yeast – qHTS of Yeast-based Assay for SARS-CoV PLP; actives 0.19% (n = 330,000); Potency, µM (highest dose often 32.9 µM), inactives show at the top dose activity, positive = growth rescue, actives largely listed as activators; S. cerevisiae expressing SARS-CoV PLpro, growth rescue; AID 485353, 2010; calls by dose curve; further: 0% is about no effect; nearly all actives have a fitted effect of over 55% in size
Pf growth 96h – Primary qHTS for delayed death inhibitors of the malarial parasite plastid, 96 hour incubation. Potency, µM (series often up to 28.7 µM), inactives show at the highest dose activity change, negative = inhibition, most hits filed as inhibitors. AID 504834, 2011. actives 6.9% (n = 320,000). P. falciparum luciferase reporter growth, 96 h; further: on the % scale 0 is the no-effect control and ±100 the full control effect
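P. falciparum expressing integrated firefly luciferase grown in erythrocytes (2% hematocrit, 0.05% parasitemia final) with compounds for 96 hours at 37 C, 5% CO2. Growth inhibition read as loss of luminescence after adding luciferase detection reagent.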
AMA1 RON2 block – qHTS for Inhibitors of AMA1-RON; Towards Development of Antimalarial Drug Lead: Primary Screen. Plasmodium falciparum AMA1 (3D7) - RON2 peptide interaction. AlphaScreen AMA1-biotinylated RON2 peptide binding. Potency, µM (highest dose often 58.2 µM), for the others: top-dose activity change, negative = inhibition, most hits filed as inhibitors. actives 0.2% (n = 360,000). AID 720542, 2013;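 further: 0% = vehicle wells and -100% = peptide control; nearly all actives have a fitted effect of over 45% in size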
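AMA1 (3D7) with his tag at 25 nM final met compounds first, then biotinylated RON2 peptide at 25 nM; detection used donor plus acceptor beads, 10 µg/mL apiece, read by AlphaScreen after 30 min at room temperature.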
Pf growth 48h – Primary qHTS for delayed death inhibitors of the malarial parasite plastid, 48 hour incubation | P. falciparum luciferase growth in erythrocytes, 48 h | Potency, µM (doses to about 28.7 µM), for inactives: top-dose activity change, negative = inhibition, most hits filed as inhibitors | actives 5.9% (n = 310,000) | AID 504832, 2011; further: on the % scale 0 is the no-effect control and ±100 the full control effect
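In quantitative HTS format, infected erythrocytes bearing luciferase-reporter parasites were treated for a single generation at 37 C. Luminescence after adding detection reagent served as the growth measure.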
The depositor's hits bear a star; u = inconclusive; x = not tested or not shown; [ ] = dose if it differs, or a comment. Unless noted, the call rests on the fitted dose curve; in most records, active means well fitted curve in the direction sought with a large enough effect; inconclusive means small, poorly fitted or top-dose-only effect, or another doubt; inactive means no such curve, though single readings can be large; an effect the other way counts as inactive or inconclusive. Potency means the concentration at half of the fitted maximal effect.

SMILES	HCV inhibitor	NS1 function inh	SARS PLP yeast	Pf growth 96h	AMA1 RON2 block	Pf growth 48h
O=C(O)C1CC=CCC1C(=O)Nc1cccnc1 (centres undefined)	4%	-7%	-1%	86%	-7%	9.3µM*
O=C(CN1CCN(c2cccc(C(F)(F)F)c2)CC1)N(C1CCCC1)C1CCS(=O)(=O)C1 (centres undefined)	u	x	4%	8.3µM*	0%[11.6 µM]	15µM*
CCC1=C(OC(=O)N(CC)CC)N2C(=O)OC(=NCC3CC3)[C@]2(Cc2ccccc2)[C@H]2C1=CC[C@H]1C(=O)N(C)C(=O)[C@H]12	-20%	-11%	1%	9.3µM*	-8%	10µM*
CC(SC1=NCCN1S(=O)(=O)c1ccc(F)cc1)c1ccccc1 (centres undefined)	u	-28%	0%	12µM*	17%	u
CN(C(=O)c1ccc(-c2ccccc2)cc1)C1CCCCC1	-20%	x	x	x	18%	x
COc1ccc(Cc2nc(C)cc(Cl)n2)cc1[N+](=O)[O-]	7%	0%	-3%	-7%	-21%	33%
Cn1c(C23CC4CC(CC(C4)C2)C3)n[nH]c1=S	-2%	23%	13µM*	42%	4%	u
O=C(CO/N=C\c1ccccc1)Nc1ccccc1C(=O)N1CCOCC1	-14%	15%	-29%	-5%	10%	8%
O=S(=O)(Nc1ccc(Cl)cn1)c1ccc(Cl)cc1	17%	-41%	0%	u	1%	10%
CCOC(=O)c1ccc(NC(=O)N2CCN(c3cccc(OC)c3)CC2)cc1	u	3%	0%	-2%	-20%	u
CSc1nc2ccccc2c(=O)n1C1CCCCC1	-8%	-4%	-1%	1.5µM*	9%	8%
CCOC(=O)c1nc(Nc2ccc(C(=O)O)cc2)c2ccccc2n1	7%	5%	-2%	30%	-4%	1%
CC(C)(CO)[C@@H](O)C(=O)NCCCO	x	x	x	1%	x	8%
CCCn1c(CC)nc([N+](=O)[O-])c1S(=O)(=O)c1ccccc1	13µM*	-37%	-12%	u	-5%	10µM*
NC(=O)C1(N2CCCCC2)CCN(CCCC(=O)c2ccc(F)cc2)CC1	x	x	x	u	x	-24%
CCC1Oc2ccccc2N(CC(=O)NC2CCCCC2C)C1=O (centres undefined)	1%	-8%	1%	-7%	6%	-1%
O=C(Nc1cccnc1)Nc1ccc(Br)cc1Cl	11µM*	-31%	-9%	x	8%	u
COc1ccc(CN(C)C(C)C(=O)Nc2ccc(S(=O)(=O)N3CCCC3)cc2)c(OC)c1OC (centres undefined)	x	5%	1%	4.1µM*	x	7.4µM*
COc1ccc(CCNC(=O)CC2Oc3ccc(Cl)cc3NC2=O)cc1OC (centres undefined)	3%	-2%	0%	-23%	-6%	x
O=[N+]([O-])c1ccc(CSc2ncnc3c2ncn3[C@@H]2O[C@H](CO)[C@H](O)[C@H]2O)cc1	x	-19%	x	x	x	x
O=[N+]([O-])C(/C=C(/Cl)[N+](=O)[O-])=C(N1CCCCC1)N1CCCCC1	17%	0%	-1%	5.2µM*	8%	8.3µM*
COc1ccc(Br)cc1CN(C)C(=O)C1=CC=CN2CCS(=O)(=O)N=C12	-20%	x	-18%	x	10%	x
Cc1[nH]c2ccccc2c1C(=O)CN1CC=C(c2ccccc2)CC1	3%[0.335 µM]	-14%	-10%	u	1%	12µM*
CC(C)=CCN1CCN(CCC2=C(C)CCCC2(C)C)CC1CCO (centres undefined)	u	-4%	-1%	-14%	7%	13µM*
COc1ccc(COC(=O)N/N=C(\C)CC(=O)Nc2ccc(Cl)cn2)cc1	-3%	-4%	1%	39%	24%	24%
SMILES	HCV inhibitor	NS1 function inh	SARS PLP yeast	Pf growth 96h	AMA1 RON2 block	Pf growth 48h
O=C(Cc1ccccc1)NCC(=O)N1CCC1	-1%	13%	x	20%	2%	21%
NC(=O)NC1CCCc2c1[nH]c1ccc(Cl)cc21 (centres undefined)	6.3µM*	-32%	7%	-27%	-4%	21%
c1ccc(Oc2nc(-c3ccccn3)nc3ccccc23)cc1	7.9µM*	-59%	-4%	1.3µM*	55%	1.7µM*
C=CCNC(=O)C1CC(=O)N(c2ccc(OCC(=O)Nc3ccc(Cl)cc3)cc2)C1 (centres undefined)	1%	8%	1%	-4%	-2%	21%
Cc1c(C(=O)Nc2ccccc2F)sc2ncn(CC(=O)N3CCOCC3)c(=O)c12	9%	0%	-15%	u	-2%	12%
CCOC(=O)N/N=C(\C)c1ccccc1OC(F)F	21%	9%	-5%	9.3µM*	17%	u
Cn1ccnc1	x	-1%	x	x	x	x
CC1CCC(NC(=O)c2cc(Cl)nc3ccccc23)CC1 (centres undefined)	15%	x	-11%	65%	-9%	52%
O=C(c1cccc(S(=O)(=O)N2CCc3ccccc32)c1)N1CCN(c2ccccc2)CC1	10µM*	x	-1%	10µM*	u	u
COc1ccc(-c2nc(CS(=O)(=O)CC(=O)Nc3ccc(Cl)cc3)c(C)o2)cc1	10µM*	-31%	-5%	-29%	-2%	32%
Cc1ccc(SCCNC(=O)/C=C/c2cccc([N+](=O)[O-])c2)cc1	-13%	-27%	-58%	30%	-20%	21%
O=C(Nc1ccccc1Sc1ccccc1)c1ccccc1F	6%	x	x	x	36%	x
O=C(COC(=O)c1ccccc1N1C(=O)C2C3CCC(C3)C2C1=O)c1ccccc1 (centres undefined)	4%	-9%	-3%	2.3µM*	-2%	16%
